# Measurements taken from PubChem BioAssay (NCI).
# Several values for one entry are separate records, joined by “and”; a condition that tells them apart may be missing. Equal entries are not always repeated. About 83,000 compounds went through this panel and 20% of them were active in at least one assay; those are over-represented in the sample as a whole.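 In brief: 96-well plates, 48 h treatment, single concentration, percent growth endpoint.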 Activity calls are given as the source filed them. How the source made its calls: active means growth percent below 10; inactive means the rest.
# What was measured:
# Assay in all cases: NCI-60 one-dose screen, 48 h (100 = growth as untreated, 0 = no growth, -100 = all killed)
# [1] = test system: MOLT-4 leukemia; conditions: 10 µM
# [2] = test system: SR leukemia; conditions: 10 µM
# [3] = test system: RPMI-8226 leukemia; conditions: 10 µM
# [4] = test system: OVCAR-8 ovarian; conditions: 10 µM
# [5] = test system: OVCAR-5 ovarian; conditions: 10 µM
# [6] = test system: OVCAR-4 ovarian; conditions: 10 µM
# [7] = test system: SK-OV-3 ovarian; conditions: 10 µM
# [8] = test system: IGROV1 ovarian; conditions: 10 µM
# [9] = test system: OVCAR-3 ovarian; conditions: 10 µM
# [10] = test system: HS 578T breast; conditions: 10 µM
# [11] = test system: NCI/ADR-RES ovarian; conditions: 10 µM
# [12] = test system: T-47D breast; conditions: 10 µM
# [13] = test system: BT-549 breast; conditions: 10 µM
# [14] = test system: MDA-MB-435 melanoma; conditions: 10 µM
# [15] = test system: SW-620 colon; conditions: 10 µM
# [16] = test system: MCF7 breast; conditions: 10 µM unless noted
# [17] = test system: HCT-116 colon; conditions: 10 µM
# [18] = test system: HCC-2998 colon; conditions: 10 µM
# [19] = test system: KM12 colon; conditions: 10 µM
SMILES,growth [1],growth [2],growth [3],growth [4],growth [5],growth [6],growth [7],growth [8],growth [9],growth [10],growth [11],growth [12],growth [13],growth [14],growth [15],growth [16],growth [17],growth [18],growth [19]
CC(=O)[O][Hg][c]1c(C)c(C)cc(C)c1C,-5.69% (active),-27.6% (active),7.45% (active),15.3% (inactive),-9.8% (active),-93.2% (active),97.5% (inactive),-73.2% (active),-93.6% (active),-1.53% (active),78.1% (inactive),-27.8% (active),-70.4% (active),-91.4% (active),-93.5% (active),-6.63% (active),-98.8% (active),12.5% (inactive),50.5% (inactive)
CC/C(=C/c1ccc(OC)cc1)[N+](=O)[O-],3.8% (active),1.84% (active),-8.7% (active),1.78% (active),10.9% (inactive),62% (inactive),104% (inactive),11.7% (inactive),-54.6% (active),90.2% (inactive),30.3% (inactive),-43.7% (active),-34.5% (active),,-76.8% (active),-41.5% (active),-81.3% (active),85.1% (inactive),33.8% (inactive)
Cc1ccc(C(=O)C2C(c3ccccc3)N2C2CCCCC2)cc1 (stereo not drawn),94.9% (inactive) and 93.3% (inactive),94.4% (inactive) and 97.4% (inactive),78.5% (inactive) and 94.1% (inactive),103% (inactive) and 101% (inactive),97.4% (inactive) and 95.9% (inactive),98.4% (inactive) and 87.2% (inactive),102% (inactive) and 96.2% (inactive),119% (inactive) and 92.4% (inactive),114% (inactive) and 108% (inactive),102% (inactive) and 97.1% (inactive),103% (inactive) and 99.7% (inactive),87.8% (inactive) and 89.7% (inactive),104% (inactive) and 105% (inactive),95% (inactive) and 88.3% (inactive),106% (inactive) and 95.2% (inactive),97% (inactive) and 94.2% (inactive),92.5% (inactive) and 75.3% (inactive),114% (inactive) and 113% (inactive),111% (inactive) and 100% (inactive)
NC(=O)c1cc([N+](=O)[O-])c(Cl)c([N+](=O)[O-])c1Cl,-15.3% (active),-11.2% (active),9.48% (active),-24.6% (active),78.2% (inactive),-58.8% (active),101% (inactive),27.6% (inactive),-97.4% (active),,20.4% (inactive),-36.7% (active),68.3% (inactive),11.1% (inactive),-79.9% (active),-44.4% (active),-39.2% (active),39.2% (inactive),19.1% (inactive)
Cc1cc(C(C)(C)c2ccc(O)c(C)c2)ccc1O,78.9% (inactive),92.2% (inactive),93.6% (inactive),81.8% (inactive),88.1% (inactive),83.9% (inactive),102% (inactive),106% (inactive),85.9% (inactive),,88.1% (inactive),81.3% (inactive),108% (inactive),80.4% (inactive),97.2% (inactive),119% (inactive),86.4% (inactive),104% (inactive),92.3% (inactive)
COS(=O)(=O)c1ccccc1,85.4% (inactive),71.1% (inactive),89.9% (inactive),101% (inactive),104% (inactive),110% (inactive),101% (inactive),120% (inactive),110% (inactive),,107% (inactive),104% (inactive),107% (inactive),108% (inactive),108% (inactive),99.5% (inactive),102% (inactive),101% (inactive),104% (inactive)
NC(Cc1ccccc1)c1ccccc1 (stereo not drawn),116% (inactive) and 94.2% (inactive),99.9% (inactive) and 93.7% (inactive),111% (inactive) and 100% (inactive),104% (inactive) and 108% (inactive),98.5% (inactive) and 96.1% (inactive),103% (inactive) and 112% (inactive),101% (inactive) and 103% (inactive),107% (inactive) and 101% (inactive),112% (inactive) and 118% (inactive),98.9% (inactive) and 119% (inactive),106% (inactive) and 102% (inactive),95.7% (inactive) and 101% (inactive),91.1% (inactive) and 89.4% (inactive),,112% (inactive) and 104% (inactive),97.5% (inactive) and 97% (inactive),99.7% (inactive) and 98.4% (inactive),105% (inactive) and 102% (inactive),104% (inactive) and 110% (inactive)
CC(Cc1ccc2c(c1)OCO2)NN (stereo not drawn),78.4% (inactive),91.6% (inactive),91.8% (inactive),97.7% (inactive),100% (inactive),106% (inactive),84.8% (inactive),100% (inactive),112% (inactive),93.3% (inactive),98.5% (inactive),77.5% (inactive),96.7% (inactive),,98.7% (inactive),91.2% (inactive),85.4% (inactive),101% (inactive),103% (inactive)
COc1cc(/C=C(/C)[N+](=O)[O-])ccc1O,-3.07% (active) and 1.18% (active),-14.7% (active) and -4.36% (active),-21.5% (active),37.5% (inactive) and 27.1% (inactive),83.5% (inactive) and 60.3% (inactive),50.6% (inactive),92.5% (inactive) and 90.2% (inactive),26.4% (inactive) and 21.3% (inactive),-76.2% (active) and -89.3% (active),48.5% (inactive) and -8.96% (active),62.4% (inactive) and -17.5% (active),-22.6% (active) and -40.3% (active),79.5% (inactive) and 95.1% (inactive),6.19% (active),-68% (active) and -56.1% (active),9.25% (active) and 1.76% (active),-56% (active) and -35.4% (active),30.3% (inactive) and 87.3% (inactive),59.9% (inactive) and 41.9% (inactive)
O=c1[nH]c2ccccc2n1C1CCN(CCCC(c2ccc(F)cc2)c2ccc(F)cc2)CC1,-34% (active) and 15.3% (inactive),-50.8% (active) and -35.4% (active),11.2% (inactive) and 0.602% (active),44.3% (inactive),38.3% (inactive),55.6% (inactive) and 70.2% (inactive),85.8% (inactive) and 78.4% (inactive),71.3% (inactive) and 55.5% (inactive),-74.2% (active) and 39.5% (inactive),55.2% (inactive) and -34.7% (active),48.3% (inactive) and 23.7% (inactive),55.7% (inactive) and 10.2% (inactive),35.8% (inactive) and 18.5% (inactive),,-21.1% (active) and 19.2% (inactive),65% (inactive) and 6.06% (active),-68.6% (active) and -39.9% (active),7.86% (active) and -80.1% (active),-0.627% (active) and 25.7% (inactive)
O=C(O)c1cc(Cc2ccc(O)c(C(=O)O)c2)ccc1O (tested in a mixture with another compound),54.3% (inactive),80.4% (inactive),-5.46% (active),68.1% (inactive),65.1% (inactive),66.9% (inactive),95.4% (inactive),-81.4% (active),70.4% (inactive),72.6% (inactive),75.7% (inactive),53.1% (inactive),73.8% (inactive),72.7% (inactive),64.6% (inactive),46.4% (inactive),45.1% (inactive),53.9% (inactive),65.9% (inactive)
COc1cc([N+](=O)[O-])c2ncccc2c1[N+](=O)[O-],26% (inactive),25.7% (inactive),45.8% (inactive),69.8% (inactive),124% (inactive),47.5% (inactive),91.5% (inactive),23.1% (inactive),58.1% (inactive),79.4% (inactive),81.7% (inactive),50.9% (inactive),98.2% (inactive),,-61.5% (active),23.3% (inactive),14.4% (inactive),102% (inactive),20.3% (inactive)
O=[N+]([O-])c1ccc(Br)c([N+](=O)[O-])c1,68.4% (inactive),21.8% (inactive),102% (inactive),91.9% (inactive),108% (inactive),103% (inactive),113% (inactive),63.5% (inactive),87.8% (inactive),,99% (inactive),54.4% (inactive),104% (inactive),102% (inactive),44.4% (inactive),52.5% (inactive),32.3% (inactive),96.2% (inactive),53.6% (inactive)
